# PubChem BioAssay (Tox21)
# “And” between values parts separate entries of the source, which are not always exact repeats. Identical values can stand only once. Inconclusive results are not listed. Entries that show only a call come without a potency. More than one record can exist for a structure, and the calls need not agree. The source made the active and inactive calls. Unless noted, calls come from the whole dose curve; as a rule, active = well fitted curve in the direction sought with a large enough effect in the repeat runs; inconclusive = weak or mixed curves; inactive = no such curve, though single readings can be large; an effect the other way counts as inactive or inconclusive.
# How the values were obtained:
# [1] = qHTS assay to identify small molecule agonists of the farnesoid-X-receptor (FXR) signaling pathway - cell viability counter screen (AID 743218); note: nearly all actives have a fitted effect of over 45% in size; note: potency is the fitted concentration of half-maximal effect
# Outline: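 Viability of FXR-bla HEK 293T cells is measured by ATP-based CellTiter-Glo luminescence following 16 h compound treatment at 37 C and a prior 2 h room-temperature beta-lactamase substrate step.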
# [2] = molecular target: Bile acid receptor (Homo sapiens) (UniProt Q96RI1); test: qHTS assay to identify small molecule agonists of the farnesoid-X-receptor (FXR) signaling pathway (AID 743220; active = well fitted activation curve with a large enough effect in the signal ratio in the repeat runs, not every such curve was filed as active; the % refers to the signal ratio)
# Bile acid receptor (Homo sapiens), sequence (Q96RI1 whole entry, looked up): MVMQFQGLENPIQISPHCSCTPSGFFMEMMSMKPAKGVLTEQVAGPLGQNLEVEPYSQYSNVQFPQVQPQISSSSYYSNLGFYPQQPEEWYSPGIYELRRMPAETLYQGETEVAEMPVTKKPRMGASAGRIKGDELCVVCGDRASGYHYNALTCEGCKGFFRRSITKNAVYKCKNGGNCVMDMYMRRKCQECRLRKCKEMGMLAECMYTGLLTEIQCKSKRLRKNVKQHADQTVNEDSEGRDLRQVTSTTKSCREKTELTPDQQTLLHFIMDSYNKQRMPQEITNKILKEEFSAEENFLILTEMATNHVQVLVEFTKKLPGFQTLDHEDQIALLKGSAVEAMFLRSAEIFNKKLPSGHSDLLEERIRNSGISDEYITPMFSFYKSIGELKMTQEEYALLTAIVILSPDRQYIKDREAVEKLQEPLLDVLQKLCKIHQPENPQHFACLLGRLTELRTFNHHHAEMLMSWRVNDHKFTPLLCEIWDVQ
# Outline: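 FXR-UAS-bla HEK 293T cells carrying a UAS-driven beta-lactamase reporter were plated for 5 h at 37C/5% CO2, then exposed to DMSO-dissolved Tox21 10K compounds for 16 h at 37C. A LiveBLAzer B/G FRET substrate was loaded for 2 h at room temperature before fluorescence reading.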
# [3] = qHTS assay to identify small molecule antagonists of the farnesoid-X-receptor (FXR) signaling pathway - cell viability counter screen (AID 743221; active = well fitted cell-killing curve with a large enough effect in the repeat runs, not every such curve was filed as active; note: nearly all actives have a fitted effect of over 50% in size; note: potency is the fitted concentration of half-maximal effect)
# Outline: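 Multiplexed counter screen: viability of FXR-bla HEK 293T cells under agonist stimulation by chenodeoxycholic acid (50 uM, final) and test compound for 16 h at 37 C, measured by CellTiter-Glo luminescence in the reporter wells.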
# [4] = molecular target: Vitamin D3 receptor (Homo sapiens) (UniProt P11473); test: qHTS assay to identify small molecule antagonists of the vitamin D receptor (VDR) signaling pathway (AID 743223; active = well fitted inhibition curve with a large enough effect in the signal ratio in the repeat runs, not every such curve was filed as active; the % refers to the signal ratio)
# Vitamin D3 receptor (Homo sapiens), sequence (P11473 whole entry, looked up): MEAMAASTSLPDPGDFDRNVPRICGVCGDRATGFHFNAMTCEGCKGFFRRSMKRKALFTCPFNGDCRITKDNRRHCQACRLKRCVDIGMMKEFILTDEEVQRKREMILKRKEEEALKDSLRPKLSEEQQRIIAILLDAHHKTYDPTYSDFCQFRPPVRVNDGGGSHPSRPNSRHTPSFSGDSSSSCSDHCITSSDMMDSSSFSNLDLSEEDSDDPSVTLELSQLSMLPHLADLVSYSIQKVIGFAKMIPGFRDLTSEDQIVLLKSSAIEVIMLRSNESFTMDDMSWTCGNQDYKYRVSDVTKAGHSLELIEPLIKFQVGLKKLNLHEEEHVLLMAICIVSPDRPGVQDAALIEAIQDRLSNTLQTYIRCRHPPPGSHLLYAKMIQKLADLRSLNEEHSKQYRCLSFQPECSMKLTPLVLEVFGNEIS
# Outline: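 Cells carrying a VDR-driven beta-lactamase reporter (VDR-bla) were co-treated with compound and 3 nM final 1alpha,25-dihydroxyvitamin D3 for 16 h at 37C; reporter activity was measured as FRET substrate fluorescence after 2 h at room temperature.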
# [5] = qHTS assay to identify small molecule antagonists of the vitamin D receptor (VDR) signaling pathway - cell viability counter screen (AID 743225); note: nearly all actives have a fitted effect of over 50% in size; note: potency is the fitted concentration of half-maximal effect
# Outline: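 HEK293T VDR-bla; cpd + 1a,25-(OH)2D3 3 nM final, 16 h 37C/5% CO2; B/G FRET substrate 2 h RT; then CellTiter-Glo 30 min RT, luminescence.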
# [6] = qHTS assay to identify small molecule agonists of the endoplasmic reticulum stress response signaling pathway (AID 1159516; active = well fitted activation curve with a large enough effect in the signal ratio in the repeat runs, not every such curve was filed as active; the % refers to the signal ratio)
# Outline: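 Using a HeLa line with an ESRE-driven beta-lactamase gene, agonist activity was measured by FRET substrate fluorescence (460 and 530 nm emission) after cells were treated with compounds for 5 hr at 37 C and 5% CO2.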
# [7] = qHTS assay to identify small molecule agonists of the endoplasmic reticulum stress response signaling pathway - cell viability counter screen (AID 1159517; calls by dose curve;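 note: HeLa cells carrying an ER stress response element beta-lactamase reporter; series mostly up to about 61 µM; nearly all actives have a fitted effect of over 50% in size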)
# Outline: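 In parallel with the ESRE reporter read, cytotoxicity was scored by CellTiter-Glo luminescence (30 min, room temperature) on HeLa ESRE-bla cells dosed for 5 hr.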
# [8] = qHTS assay to identify small molecule antagonists of the retinoid-related orphan receptor gamma (ROR-gamma) signaling pathway - cell viability counter screen (AID 1159520); note: nearly all actives have a fitted effect of over 50% in size; note: potency is the fitted concentration of half-maximal effect
# Outline: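 Tet-on ROR gamma CHO cells were given compounds for 2 hr, then doxycycline hyclate at 1 uM final, and incubated 16 hr at 37 C. Viability was measured as ATP content by CellTiter-Glo luminescence.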
# [9] = molecular target: Nuclear receptor ROR-gamma (Homo sapiens) (UniProt P51449); test: qHTS assay to identify small molecule antagonists of the retinoid-related orphan receptor gamma (ROR-gamma) signaling pathway (AID 1159521; note: nearly all actives have a fitted effect of over 50% in size; note: potency is the fitted concentration of half-maximal effect)
# Outline: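 Cells were plated, rested 4 h at 37 C, exposed to compounds for 2 h, then given 1 uM final doxycycline hyclate to induce RORγ expression. After 16 h, ONE-Glo luminescence from the ROR response element reporter was measured.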
# [10] = qHTS assay to identify small molecule agonists of the AP-1 signaling pathway - cell viability counter screen (AID 1159525; calls by dose curve; note: nearly all actives have a fitted effect of over 55% in size)
# Outline: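 Same-well cytotoxicity counter screen of the Tox21 10K library in ME-180 cells. The readout is ATP-dependent luminescence after 5 h compound treatment. Data are normalised to DMSO and tetra n-octyl ammonium bromide controls.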
# [11] = qHTS assay to identify small molecule agonists of the AP-1 signaling pathway (AID 1159526; calls by dose curve)
# [12] = qHTS assay to identify small molecule agonists of the RXR signaling pathway - cell viability counter screen (AID 1159529); note: nearly all actives have a fitted effect of over 50% in size; note: potency is the fitted concentration of half-maximal effect
# Outline: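 Steps: seed RXR-alpha-UAS-bla HEK 293T cells in assay medium containing 2% charcoal-stripped FBS; incubate 5 hr; add compounds in DMSO; incubate 16 hr at 37 C; after the bla read, add CellTiter-Glo and read luminescence at 30 min.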
# [13] = molecular target: Peroxisome proliferator-activated receptor delta (Homo sapiens) (UniProt Q03181); test: qHTS assay to identify small molecule agonists of the peroxisome proliferator-activated receptor delta (PPARd) signaling pathway (AID 743212; calls by dose curve)
# Peroxisome proliferator-activated receptor delta (Homo sapiens), sequence (Q03181 whole entry, looked up): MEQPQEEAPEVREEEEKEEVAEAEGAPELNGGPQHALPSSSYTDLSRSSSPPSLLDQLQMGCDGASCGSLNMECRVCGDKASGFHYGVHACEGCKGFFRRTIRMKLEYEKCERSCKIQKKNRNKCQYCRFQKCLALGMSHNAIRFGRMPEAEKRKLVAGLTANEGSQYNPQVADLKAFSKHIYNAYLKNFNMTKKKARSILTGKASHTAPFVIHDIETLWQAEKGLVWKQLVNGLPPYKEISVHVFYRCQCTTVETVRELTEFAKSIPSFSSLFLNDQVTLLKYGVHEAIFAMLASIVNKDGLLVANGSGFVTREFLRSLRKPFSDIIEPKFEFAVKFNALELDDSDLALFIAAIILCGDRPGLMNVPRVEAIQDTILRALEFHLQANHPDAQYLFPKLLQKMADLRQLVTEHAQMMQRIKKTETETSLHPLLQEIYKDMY
# Outline: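 Tox21 library screened in GeneBLAzer PPARd UAS-bla HEK293H cells. After compound treatment at 37 C, a FRET-based beta-lactamase substrate was applied for 2 h and fluorescence recorded.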
# [14] = qHTS assay to identify small molecule antagonists of the peroxisome proliferator-activated receptor delta (PPARd) signaling pathway - cell viability counter screen (AID 743213); note: nearly all actives have a fitted effect of over 50% in size
# Outline: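 Agonist-stimulated (L165041, 300 nM final) HEK293H PPARd UAS-bla cells are exposed to compounds for 17 h at 37 C, and ATP-based luminescence (CellTiter-Glo) from the same wells reports cytotoxicity.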
# [15] = molecular target: Peroxisome proliferator-activated receptor delta (Homo sapiens) (UniProt Q03181); test: qHTS assay to identify small molecule antagonists of the peroxisome proliferator-activated receptor delta (PPARd) signaling pathway (AID 743215; active = well fitted inhibition curve with a large enough effect in the signal ratio in the repeat runs, not every such curve was filed as active; the % refers to the signal ratio; note: series mostly up to about 62 µM)
# Outline: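 Plated HEK293H PPARd-bla cells rested 5 h at 37 C and 5% CO2. Compound, then agonist L165041 at 300 nM final, was added; 17 h at 37 C followed. Substrate loading, 2 h room temperature, fluorescence measured.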
# [16] = molecular target: Bile acid receptor (Homo sapiens) (UniProt Q96RI1); test: qHTS assay to identify small molecule antagonists of the farnesoid-X-receptor (FXR) signaling pathway (AID 743217; active = well fitted inhibition curve with a large enough effect in the signal ratio in the repeat runs, not every such curve was filed as active; the % refers to the signal ratio)
# Outline: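 Screen of the Tox21 10K library in quantitative HTS format using FXR-UAS-bla HEK 293T reporter cells. Agonist chenodeoxycholic acid, 50 uM final, added with compounds; 16 h incubation at 37 °C; beta-lactamase FRET fluorescence measured.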
# [17] = qHTS assay to identify small molecule agonists of the vitamin D receptor (VDR) signaling pathway - cell viability counter screen (AID 743224); note: nearly all actives have a fitted effect of over 50% in size; note: potency is the fitted concentration of half-maximal effect
# Outline: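 Compounds were pin-transferred onto VDR-bla cells plated 4 h earlier; following 16 h incubation at 37C, cell viability was quantified by CellTiter-Glo luminescence after 30 min at room temperature.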
# [18] = molecular target: Retinoic acid receptor RXR-alpha (Homo sapiens) (UniProt P19793); test: qHTS assay to identify small molecule agonists of the RXR signaling pathway (AID 1159527; calls by dose curve; note: nearly all actives have a fitted effect of over 35% in size)
# Retinoic acid receptor RXR-alpha (Homo sapiens), sequence (P19793 whole entry, looked up): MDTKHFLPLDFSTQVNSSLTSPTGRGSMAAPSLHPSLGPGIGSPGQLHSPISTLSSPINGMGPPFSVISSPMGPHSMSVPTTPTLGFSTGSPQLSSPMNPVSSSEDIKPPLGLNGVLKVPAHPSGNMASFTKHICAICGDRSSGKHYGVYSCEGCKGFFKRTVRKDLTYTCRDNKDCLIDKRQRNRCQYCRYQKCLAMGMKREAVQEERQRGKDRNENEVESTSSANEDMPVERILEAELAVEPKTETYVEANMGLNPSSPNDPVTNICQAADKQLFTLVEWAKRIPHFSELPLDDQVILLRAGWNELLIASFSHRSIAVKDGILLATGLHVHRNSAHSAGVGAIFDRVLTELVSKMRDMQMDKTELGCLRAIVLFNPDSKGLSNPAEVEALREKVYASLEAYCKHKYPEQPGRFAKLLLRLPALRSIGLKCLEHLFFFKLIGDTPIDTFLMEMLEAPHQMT
# Outline: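 Cells plated at 2,000/well, rested 5 hr at 37 C, pin-dosed with DMSO compound solutions, incubated 16 hr, then loaded with B/G FRET substrate for 2 hr at RT before dual-emission fluorescence reading.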
# [19] = qHTS assay to identify small molecule agonists of the NFkB signaling pathway - cell viability counter screen (AID 1159515; calls by dose curve; note: series mostly up to about 61 µM; nearly all actives have a fitted effect of over 55% in size)
# Outline: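 Parallel cytotoxicity counter screen in ME-180 cells carrying an NFkB-response-element beta-lactamase reporter, 2,000 cells/well. Compound exposure lasted 5 hr at 37 C, 5% CO2. Cell viability was quantified by CellTiter-Glo luminescence.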
# [20] = molecular target: Vitamin D3 receptor (Homo sapiens) (UniProt P11473); test: qHTS assay to identify small molecule agonists of the vitamin D receptor (VDR) signaling pathway (AID 743222; calls by dose curve)
# Outline: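 Fluorescence from cleaved LiveBLAzer B/G FRET substrate served as readout. VDR-bla cells had been treated 16 h at 37C with test compounds in DMSO, following a 4 h settling period, and substrate was loaded for 2 h at RT.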
Compound,Potency [1],outcome [2],Potency [3],Potency [4],Potency [5],Potency [6],Potency [7],Potency [8],Potency [9],Potency [10],Potency [11],Potency [12],Potency [13],Potency [14],Potency [15],Potency [16],Potency [17],outcome [18],Potency [19],Potency [20]
Cc1cc(C)cc(OP(=O)(Oc2cc(C)cc(C)c2)Oc2cc(C)cc(C)c2)c1,inactive,inactive,inactive,inactive,inactive,inactive,inactive,inactive,inactive,inactive,inactive,inactive,–,–,–,–,–,–,–,–
Cc1cc(C)c(C2=C(OC(=O)CC(C)(C)C)C3(CCCC3)OC2=O)c(C)c1,inactive,inactive,inactive,–,inactive,inactive,inactive,inactive,inactive,–,inactive,inactive,inactive,inactive,inactive,inactive,inactive,inactive,–,–
O=C(O)c1cc[c]([Hg][Cl])cc1,27.5 µM (active),–,inactive,–,21.9 µM (active),inactive,inactive,24.3 µM (active),4.86 µM (active),–,–,43.6 µM (active),–,–,inactive,–,24.5 µM (active),–,–,–
O=C(O)COc1nc(Cl)c(Cl)cc1Cl,–,inactive,inactive,–,–,inactive,inactive,inactive,–,inactive,inactive,–,–,–,–,–,–,–,–,–
CCC(C)(C)C(=O)OC1=C(c2ccc(Cl)cc2Cl)C(=O)OC12CCCCC2,–,inactive,inactive,–,inactive,–,–,–,–,inactive,–,inactive,inactive,inactive,inactive,–,inactive,inactive,inactive,–
CC(c1ccc(O)cc1)c1ccc(O)cc1,–,–,inactive,–,inactive,inactive,inactive,inactive,inactive and 61.1 µM (active),–,inactive,inactive,–,inactive,–,–,inactive,inactive,–,–
CC(C)CCCCCCCOP(=O)(Oc1ccccc1)Oc1ccccc1,–,–,inactive,–,inactive,inactive,inactive,inactive,–,–,–,–,–,–,inactive,–,inactive,–,–,–
CCCCCCCCCCCCBr,–,–,43.6 µM (active),inactive,–,inactive,inactive,inactive,inactive,inactive,inactive,–,inactive,inactive,–,–,–,–,–,–
COc1ccc(/C(=C/C(=O)N2CCOCC2)c2ccc(Cl)cc2)cc1OC,–,inactive,inactive,–,inactive,inactive,inactive,inactive,inactive,inactive,inactive,–,–,inactive,–,–,inactive,–,–,inactive
CN(C)CCc1c[nH]c2cccc(O)c12,inactive,–,–,inactive,inactive,inactive,inactive,inactive,inactive,inactive,–,–,inactive,inactive,inactive,–,–,–,–,inactive
